Results from PubChem BioAssay.
Calls of active or inactive are those of the source. The rule behind the calls is not given here.

test system: Aerobactin synthetase IucA (Klebsiella pneumoniae, hypervirulent); assay: biochemical IucA inhibition screen of LOPAC library by absorbance (AID 1346212); conditions: IucA enzyme assay, absorbance (OD) readout; active compounds read low;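 tested at 8 µM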;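 note: 100% = no compound wells and 0% = no enzyme wells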

Row | Compound | remaining activity
1 | C#CCn1c(=O)c2c(ncn2C)n(C)c1=O | 109% (inactive)
2 | CC(C)(CO)Cc1cc(C(C)(C)C)c(O)c(C(C)(C)C)c1 | 109% (inactive)
3 | N=c1ccn2c(n1)O[C@H]1[C@H](O)[C@@H](CO)O[C@H]12 | 95.9% (inactive)
4 | Cc1cccc(C)c1NC(=O)C[N+](C)(C)C | 116% (inactive)
5 | N#C/C(=C\c1ccc(O)c(O)c1)C(=O)c1ccc(O)c(O)c1 | 79.7% (inactive)
6 | Nc1ccc(-c2nc3ccc(-c4nc5ccc(N)cc5[nH]4)cc3[nH]2)cc1 | 114% (inactive)
7 | O=c1onc2n1-c1cc(Br)ccc1OC2 | 105% (inactive)
8 | NS(=O)(=O)C#Cc1ccccc1 | 118% (inactive)
9 | COc1ccccc1N1CCN(CCCNc2cc(=O)n(C)c(=O)n2C)CC1 | 97% (inactive)
10 | NC(N)=NC(N)=Nc1cccc(Cl)c1 | 102% (inactive)
11 | CC(C(=O)O)c1ccc(CC2CCCC2=O)cc1 (centres undefined) | 120% (inactive)
12 | Nc1ncnc2c1ncn2C1CCCC1 | 120% (inactive)
13 | CNc1ncnc2c1ncn2[C@@H]1O[C@H](CO)[C@@H](O)[C@H]1O | 125% (inactive)
14 | Cn1ccnc1 | 101% (inactive)
15 | N=C1Sc2ccccc2C2=NCCCN12 | 118% (inactive)
16 | O=C1Cc2c([nH]c3ccc(Br)cc23)-c2ccccc2N1 | 125% (inactive)
17 | Nc1nc2ccc(Cl)cc2c2nc(-c3ccco3)nn12 | 104% (inactive)
18 | N#C/C(=C\c1ccc(O)c(O)c1)C(=O)NCCc1ccccc1 | 102% (inactive)
19 | CC(=O)[C@]1(O)Cc2c(O)c3c(c(O)c2[C@@H](O[C@H]2C[C@H](N)[C@H](O)[C@H](C)O2)C1)C(=O)c1ccccc1C3=O | 125% (inactive)
